How the values were obtained:
Experiment in all cases: DAPPL (digital affinity profiling via proximity ligation, sequencing); 10 mM Tris-HCl pH 7.5, 50 mM NaCl, 1 mM DTT, 4% glycerol, room temperature, 30 min; GST-TFs on glutathione beads, 16-mer random dsDNA library, 0.1% formaldehyde crosslink after washing; high values mean tight binding
FLI1 = molecular target: T1, FLI1 (Homo sapiens, UniProt Q01543 1-452); conditions: protein: recombinant; tags: N-terminal GST; dsDNA, one strand shown
T1 sequence: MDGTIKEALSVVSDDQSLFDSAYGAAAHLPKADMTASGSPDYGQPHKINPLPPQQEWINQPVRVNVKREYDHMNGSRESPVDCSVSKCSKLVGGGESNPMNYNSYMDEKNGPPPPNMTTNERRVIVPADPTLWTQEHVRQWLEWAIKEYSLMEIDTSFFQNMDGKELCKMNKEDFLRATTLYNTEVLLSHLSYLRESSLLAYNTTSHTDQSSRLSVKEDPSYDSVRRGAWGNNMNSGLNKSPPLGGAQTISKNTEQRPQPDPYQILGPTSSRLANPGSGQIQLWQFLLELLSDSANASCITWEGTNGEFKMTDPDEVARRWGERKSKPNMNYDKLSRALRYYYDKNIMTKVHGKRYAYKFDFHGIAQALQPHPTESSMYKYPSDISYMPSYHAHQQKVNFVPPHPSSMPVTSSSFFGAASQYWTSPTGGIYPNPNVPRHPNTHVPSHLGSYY
Summary of the method: (§1)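 A tag-only sample was pooled with DNA-barcoded human transcription factors that had been expressed in yeast as GST fusions and captured on glutathione beads. The pools were incubated for 30 min at room temperature with 200 nmole of a random double-stranded 16-mer DNA library in Tris/NaCl/DTT/glycerol buffer, then washed, crosslinked with 0.1% formaldehyde, proximity-ligated (BsaI/T4 ligase, 1 h, 37 °C), PCR-amplified and sequenced on an Illumina NextSeq500. Binding signal is each hexamer's read frequency for a factor divided by its frequency for the tag-only sample.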

ELK1 = molecular target: T2, ELK1 (Homo sapiens, UniProt P19419 1-428); conditions: protein: recombinant; tags: N-terminal GST; dsDNA, one strand shown
T2 sequence: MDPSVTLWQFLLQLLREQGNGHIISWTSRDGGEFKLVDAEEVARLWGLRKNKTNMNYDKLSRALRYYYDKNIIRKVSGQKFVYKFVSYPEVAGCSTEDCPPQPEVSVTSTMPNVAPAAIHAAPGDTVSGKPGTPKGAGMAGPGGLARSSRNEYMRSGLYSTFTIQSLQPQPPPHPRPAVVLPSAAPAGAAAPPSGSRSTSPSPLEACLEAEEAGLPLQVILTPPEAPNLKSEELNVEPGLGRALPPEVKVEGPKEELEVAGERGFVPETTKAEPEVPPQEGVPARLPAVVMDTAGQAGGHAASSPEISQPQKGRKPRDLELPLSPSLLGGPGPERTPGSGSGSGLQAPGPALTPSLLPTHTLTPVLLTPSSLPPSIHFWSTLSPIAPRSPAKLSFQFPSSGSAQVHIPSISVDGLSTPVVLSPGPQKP
Summary of the method: as §1

GABPA = molecular target: T3, GABPA (Homo sapiens, UniProt Q06546 1-454); conditions: protein: recombinant; tags: N-terminal GST; dsDNA, one strand shown
T3 sequence: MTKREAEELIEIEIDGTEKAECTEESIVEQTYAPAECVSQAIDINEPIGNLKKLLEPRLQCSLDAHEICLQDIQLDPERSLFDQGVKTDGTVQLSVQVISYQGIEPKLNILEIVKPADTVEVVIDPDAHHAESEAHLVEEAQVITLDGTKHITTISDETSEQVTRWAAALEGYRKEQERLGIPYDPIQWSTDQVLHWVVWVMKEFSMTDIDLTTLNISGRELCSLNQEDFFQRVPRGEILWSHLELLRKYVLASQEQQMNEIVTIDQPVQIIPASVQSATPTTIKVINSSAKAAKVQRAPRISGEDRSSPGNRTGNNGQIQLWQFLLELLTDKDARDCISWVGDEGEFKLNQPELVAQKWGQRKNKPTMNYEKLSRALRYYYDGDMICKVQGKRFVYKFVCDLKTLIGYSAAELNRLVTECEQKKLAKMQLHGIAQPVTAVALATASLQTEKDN
Summary of the method: as §1

ERG = molecular target: T4, ERG (Homo sapiens, UniProt P11308 1-479); conditions: protein: recombinant; tags: N-terminal GST; dsDNA, one strand shown
T4 sequence: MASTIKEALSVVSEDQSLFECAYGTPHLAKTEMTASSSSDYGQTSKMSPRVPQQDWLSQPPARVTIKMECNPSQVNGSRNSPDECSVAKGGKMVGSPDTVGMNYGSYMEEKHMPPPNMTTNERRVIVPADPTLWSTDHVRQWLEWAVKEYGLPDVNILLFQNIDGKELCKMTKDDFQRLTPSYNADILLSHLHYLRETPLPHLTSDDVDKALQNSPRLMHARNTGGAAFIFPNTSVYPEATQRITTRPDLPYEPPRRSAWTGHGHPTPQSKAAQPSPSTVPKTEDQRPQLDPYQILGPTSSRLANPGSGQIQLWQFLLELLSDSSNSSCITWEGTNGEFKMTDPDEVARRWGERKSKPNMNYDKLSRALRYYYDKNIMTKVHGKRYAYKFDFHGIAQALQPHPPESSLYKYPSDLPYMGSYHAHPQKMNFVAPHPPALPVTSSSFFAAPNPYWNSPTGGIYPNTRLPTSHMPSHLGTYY
Summary of the method: as §1

ELF1 = ELF1 (Homo sapiens, UniProt P32519 1-619); conditions: protein: recombinant; tags: N-terminal GST; dsDNA, one strand shown
Summary of the method: as §1

EHF = molecular target: T5, EHF (Homo sapiens, UniProt Q9NZC4 1-300); conditions: protein: recombinant; tags: N-terminal GST; dsDNA, one strand shown
T5 sequence: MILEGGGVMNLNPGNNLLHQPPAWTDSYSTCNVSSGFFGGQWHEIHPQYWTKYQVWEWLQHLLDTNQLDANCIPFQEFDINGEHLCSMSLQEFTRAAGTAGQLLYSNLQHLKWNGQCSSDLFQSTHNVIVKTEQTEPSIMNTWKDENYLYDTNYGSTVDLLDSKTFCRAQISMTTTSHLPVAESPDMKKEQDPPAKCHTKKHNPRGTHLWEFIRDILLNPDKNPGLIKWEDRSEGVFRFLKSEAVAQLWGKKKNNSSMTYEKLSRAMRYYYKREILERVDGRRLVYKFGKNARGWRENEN
Summary of the method: as §1

SPI1 = SPI1 (Homo sapiens, UniProt P17947 1-270); conditions: protein: recombinant; tags: N-terminal GST; dsDNA, one strand shown
Summary of the method: as §1

SPIB = SPIB (Homo sapiens, UniProt Q01892 1-262); conditions: protein: recombinant; tags: N-terminal GST; dsDNA, one strand shown
Summary of the method: as §1

ELK3 = molecular target: T6, ELK3 (Homo sapiens, UniProt P41970 1-407); conditions: protein: recombinant; tags: N-terminal GST; dsDNA, one strand shown
T6 sequence: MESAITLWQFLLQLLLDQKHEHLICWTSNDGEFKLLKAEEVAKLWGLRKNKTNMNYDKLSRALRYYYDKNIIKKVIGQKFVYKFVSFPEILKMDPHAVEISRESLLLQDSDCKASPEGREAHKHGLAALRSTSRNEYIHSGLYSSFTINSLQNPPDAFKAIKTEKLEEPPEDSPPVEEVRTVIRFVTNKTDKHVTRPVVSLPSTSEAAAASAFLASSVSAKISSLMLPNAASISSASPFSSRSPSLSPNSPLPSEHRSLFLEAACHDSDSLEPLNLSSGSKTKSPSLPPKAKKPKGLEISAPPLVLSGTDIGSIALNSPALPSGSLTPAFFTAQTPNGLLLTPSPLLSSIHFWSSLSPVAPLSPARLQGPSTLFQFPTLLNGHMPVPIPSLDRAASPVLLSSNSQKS
Summary of the method: as §1

FEV = molecular target: T7, FEV (Homo sapiens, UniProt Q99581 1-238); conditions: protein: recombinant; tags: N-terminal GST; dsDNA, one strand shown
T7 sequence: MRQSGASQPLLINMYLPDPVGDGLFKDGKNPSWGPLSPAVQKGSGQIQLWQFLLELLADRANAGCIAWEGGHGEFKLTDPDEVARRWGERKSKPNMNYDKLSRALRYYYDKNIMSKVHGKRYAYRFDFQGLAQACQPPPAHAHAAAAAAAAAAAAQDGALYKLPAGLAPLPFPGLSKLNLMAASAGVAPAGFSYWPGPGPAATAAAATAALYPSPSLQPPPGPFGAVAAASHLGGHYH
Summary of the method: as §1

ETV5 = ETV5 (Homo sapiens, UniProt P41161 1-510); conditions: protein: recombinant; tags: N-terminal GST; dsDNA, one strand shown
Summary of the method: as §1

HSF1 = HSF1 (Homo sapiens, UniProt Q00613 1-529); conditions: protein: recombinant; tags: N-terminal GST; chain copies: 3; dsDNA, one strand shown
Summary of the method: as §1

SPIC = molecular target: T8, SPIC (Homo sapiens, UniProt Q8N5J4 1-248); conditions: protein: recombinant; tags: N-terminal GST; dsDNA, one strand shown
T8 sequence: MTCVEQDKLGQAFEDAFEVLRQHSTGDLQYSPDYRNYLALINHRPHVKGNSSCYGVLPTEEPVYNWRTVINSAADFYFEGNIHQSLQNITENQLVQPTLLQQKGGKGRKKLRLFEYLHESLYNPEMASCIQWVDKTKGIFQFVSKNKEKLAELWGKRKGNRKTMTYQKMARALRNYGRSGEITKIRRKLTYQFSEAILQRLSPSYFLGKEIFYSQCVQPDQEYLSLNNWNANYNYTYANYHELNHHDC
Summary of the method: as §1

ELF4 = ELF4 (Homo sapiens, UniProt Q99607 1-663); conditions: protein: recombinant; tags: N-terminal GST; dsDNA, one strand shown
Summary of the method: as §1

ELK4 = molecular target: T9, ELK4 (Homo sapiens, UniProt P28324-2 1-405); conditions: protein: recombinant; tags: N-terminal GST; dsDNA, one strand shown
T9 sequence: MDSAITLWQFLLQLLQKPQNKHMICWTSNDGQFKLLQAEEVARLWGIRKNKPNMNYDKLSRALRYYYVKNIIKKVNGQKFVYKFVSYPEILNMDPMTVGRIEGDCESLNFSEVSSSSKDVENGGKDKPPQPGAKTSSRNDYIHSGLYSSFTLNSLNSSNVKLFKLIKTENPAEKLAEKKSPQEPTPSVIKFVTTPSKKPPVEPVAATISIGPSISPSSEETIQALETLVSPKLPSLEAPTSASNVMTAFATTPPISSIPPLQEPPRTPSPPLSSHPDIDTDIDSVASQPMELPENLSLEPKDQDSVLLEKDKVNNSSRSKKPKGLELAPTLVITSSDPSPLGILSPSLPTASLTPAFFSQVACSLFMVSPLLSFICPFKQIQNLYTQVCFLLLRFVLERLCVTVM
Summary of the method: as §1

ETV2 = molecular target: T10, ETV2 (Homo sapiens, UniProt O00321 1-342); conditions: protein: recombinant; tags: N-terminal GST; dsDNA, one strand shown
T10 sequence: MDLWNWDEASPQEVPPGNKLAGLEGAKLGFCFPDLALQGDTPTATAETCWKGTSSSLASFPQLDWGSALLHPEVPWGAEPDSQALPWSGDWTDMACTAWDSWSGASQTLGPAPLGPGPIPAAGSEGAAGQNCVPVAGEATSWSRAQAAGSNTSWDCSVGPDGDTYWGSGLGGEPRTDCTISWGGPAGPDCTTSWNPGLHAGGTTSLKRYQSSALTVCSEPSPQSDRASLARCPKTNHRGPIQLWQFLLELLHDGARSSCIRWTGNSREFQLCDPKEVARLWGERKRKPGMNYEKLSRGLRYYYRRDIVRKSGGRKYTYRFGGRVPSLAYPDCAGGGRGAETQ
Summary of the method: as §1

ELF3 = molecular target: T11, ELF3 (Homo sapiens, UniProt P78545 1-371); conditions: protein: recombinant; tags: N-terminal GST; dsDNA, one strand shown
T11 sequence: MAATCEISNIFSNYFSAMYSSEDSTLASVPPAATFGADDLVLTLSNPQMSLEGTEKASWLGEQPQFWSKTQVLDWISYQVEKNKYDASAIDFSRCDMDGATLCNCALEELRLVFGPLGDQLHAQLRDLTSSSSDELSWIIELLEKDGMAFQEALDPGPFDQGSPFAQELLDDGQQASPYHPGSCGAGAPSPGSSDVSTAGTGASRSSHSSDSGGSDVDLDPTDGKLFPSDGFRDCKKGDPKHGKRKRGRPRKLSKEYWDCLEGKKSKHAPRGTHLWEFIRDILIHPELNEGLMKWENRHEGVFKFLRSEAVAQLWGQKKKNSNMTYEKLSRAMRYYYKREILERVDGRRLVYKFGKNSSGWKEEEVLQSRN
Summary of the method: as §1

CRX = CRX (Homo sapiens, UniProt O43186 1-299); conditions: protein: recombinant; tags: N-terminal GST; dsDNA, one strand shown
Summary of the method: as §1

ETV1 = ETV1 (Homo sapiens, UniProt P50549 1-477); conditions: protein: recombinant; tags: N-terminal GST; dsDNA, one strand shown
Summary of the method: as §1

Sequence of ETV1 (P50549 whole entry): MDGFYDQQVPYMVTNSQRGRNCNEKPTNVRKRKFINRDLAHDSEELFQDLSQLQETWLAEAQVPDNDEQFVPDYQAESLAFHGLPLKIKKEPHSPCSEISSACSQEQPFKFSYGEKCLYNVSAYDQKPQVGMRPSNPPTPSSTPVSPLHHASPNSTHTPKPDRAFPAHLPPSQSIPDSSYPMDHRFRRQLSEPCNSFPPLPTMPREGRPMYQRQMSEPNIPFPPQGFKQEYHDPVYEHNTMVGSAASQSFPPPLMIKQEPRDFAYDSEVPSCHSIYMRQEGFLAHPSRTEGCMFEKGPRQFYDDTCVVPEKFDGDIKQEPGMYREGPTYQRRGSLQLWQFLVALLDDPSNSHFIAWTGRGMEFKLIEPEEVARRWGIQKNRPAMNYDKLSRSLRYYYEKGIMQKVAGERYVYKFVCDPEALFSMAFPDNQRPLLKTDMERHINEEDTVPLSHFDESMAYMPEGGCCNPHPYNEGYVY
Sequence of HSF1 (Q00613 whole entry): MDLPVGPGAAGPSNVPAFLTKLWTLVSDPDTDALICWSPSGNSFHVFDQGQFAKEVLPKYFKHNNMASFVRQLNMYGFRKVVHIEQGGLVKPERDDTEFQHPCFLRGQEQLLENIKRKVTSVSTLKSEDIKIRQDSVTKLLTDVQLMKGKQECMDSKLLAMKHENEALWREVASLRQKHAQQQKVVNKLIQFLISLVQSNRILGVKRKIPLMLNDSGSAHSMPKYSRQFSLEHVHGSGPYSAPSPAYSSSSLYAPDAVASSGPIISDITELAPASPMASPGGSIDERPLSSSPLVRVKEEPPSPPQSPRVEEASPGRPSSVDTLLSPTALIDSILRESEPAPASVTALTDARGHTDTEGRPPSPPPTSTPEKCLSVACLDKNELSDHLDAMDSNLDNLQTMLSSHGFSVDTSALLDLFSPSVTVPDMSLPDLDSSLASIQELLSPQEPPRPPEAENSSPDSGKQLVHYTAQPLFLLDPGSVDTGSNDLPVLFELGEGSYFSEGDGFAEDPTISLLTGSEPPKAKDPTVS
Sequence of ELF4 (Q99607 whole entry): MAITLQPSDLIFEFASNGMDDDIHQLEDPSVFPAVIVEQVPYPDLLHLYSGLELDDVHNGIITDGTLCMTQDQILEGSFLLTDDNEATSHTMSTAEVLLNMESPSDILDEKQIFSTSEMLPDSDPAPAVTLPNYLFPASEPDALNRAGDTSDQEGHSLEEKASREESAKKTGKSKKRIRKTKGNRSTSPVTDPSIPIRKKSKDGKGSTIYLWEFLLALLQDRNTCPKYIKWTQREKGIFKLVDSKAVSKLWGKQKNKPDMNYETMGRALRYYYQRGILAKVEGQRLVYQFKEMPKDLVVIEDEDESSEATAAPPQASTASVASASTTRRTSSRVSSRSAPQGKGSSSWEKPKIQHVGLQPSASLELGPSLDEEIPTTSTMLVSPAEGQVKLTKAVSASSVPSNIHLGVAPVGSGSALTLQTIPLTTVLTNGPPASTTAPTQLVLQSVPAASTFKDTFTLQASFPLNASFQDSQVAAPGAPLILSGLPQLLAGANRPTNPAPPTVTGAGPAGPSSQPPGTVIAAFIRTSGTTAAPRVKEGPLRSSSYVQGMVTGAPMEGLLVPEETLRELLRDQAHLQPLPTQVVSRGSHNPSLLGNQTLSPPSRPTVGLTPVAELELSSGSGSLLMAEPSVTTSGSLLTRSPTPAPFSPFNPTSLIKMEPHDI
Sequence of ETV5 (P41161 whole entry): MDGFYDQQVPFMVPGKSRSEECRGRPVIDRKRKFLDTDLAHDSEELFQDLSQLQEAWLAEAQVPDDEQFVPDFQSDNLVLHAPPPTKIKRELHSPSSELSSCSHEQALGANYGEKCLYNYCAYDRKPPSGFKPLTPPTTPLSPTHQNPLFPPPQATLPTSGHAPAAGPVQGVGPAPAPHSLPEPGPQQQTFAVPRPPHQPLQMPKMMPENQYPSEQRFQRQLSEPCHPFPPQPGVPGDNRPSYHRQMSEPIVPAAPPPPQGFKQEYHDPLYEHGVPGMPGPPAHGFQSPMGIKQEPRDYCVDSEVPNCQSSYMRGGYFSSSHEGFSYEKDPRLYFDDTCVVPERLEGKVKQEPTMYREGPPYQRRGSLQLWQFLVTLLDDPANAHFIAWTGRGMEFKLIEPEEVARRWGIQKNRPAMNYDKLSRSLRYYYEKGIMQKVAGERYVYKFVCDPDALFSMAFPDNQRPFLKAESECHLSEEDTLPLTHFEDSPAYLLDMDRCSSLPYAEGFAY
Sequence of SPIB (Q01892 whole entry): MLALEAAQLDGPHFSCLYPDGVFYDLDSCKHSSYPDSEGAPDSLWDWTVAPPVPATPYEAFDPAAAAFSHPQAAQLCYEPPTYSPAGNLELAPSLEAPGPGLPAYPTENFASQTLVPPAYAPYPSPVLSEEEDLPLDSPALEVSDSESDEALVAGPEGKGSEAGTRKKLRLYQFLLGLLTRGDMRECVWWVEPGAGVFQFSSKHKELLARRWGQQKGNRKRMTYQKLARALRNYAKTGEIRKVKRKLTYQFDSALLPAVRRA
Sequence of ELF1 (P32519 whole entry): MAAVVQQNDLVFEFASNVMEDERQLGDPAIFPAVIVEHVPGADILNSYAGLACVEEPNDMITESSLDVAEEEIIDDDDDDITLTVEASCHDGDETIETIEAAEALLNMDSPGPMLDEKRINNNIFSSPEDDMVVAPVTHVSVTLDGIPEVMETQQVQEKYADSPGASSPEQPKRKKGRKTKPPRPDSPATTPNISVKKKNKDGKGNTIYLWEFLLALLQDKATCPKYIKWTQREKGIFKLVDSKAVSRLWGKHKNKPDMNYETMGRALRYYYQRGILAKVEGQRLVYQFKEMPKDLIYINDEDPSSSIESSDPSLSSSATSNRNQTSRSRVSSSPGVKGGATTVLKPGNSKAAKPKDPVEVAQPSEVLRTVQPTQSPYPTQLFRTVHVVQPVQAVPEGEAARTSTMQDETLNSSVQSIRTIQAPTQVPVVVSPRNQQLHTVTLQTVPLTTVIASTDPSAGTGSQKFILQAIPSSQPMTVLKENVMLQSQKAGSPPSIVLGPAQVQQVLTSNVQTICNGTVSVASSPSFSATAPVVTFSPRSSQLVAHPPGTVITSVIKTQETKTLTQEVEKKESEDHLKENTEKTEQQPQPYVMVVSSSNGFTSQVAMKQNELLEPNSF
Sequence of CRX (O43186 whole entry): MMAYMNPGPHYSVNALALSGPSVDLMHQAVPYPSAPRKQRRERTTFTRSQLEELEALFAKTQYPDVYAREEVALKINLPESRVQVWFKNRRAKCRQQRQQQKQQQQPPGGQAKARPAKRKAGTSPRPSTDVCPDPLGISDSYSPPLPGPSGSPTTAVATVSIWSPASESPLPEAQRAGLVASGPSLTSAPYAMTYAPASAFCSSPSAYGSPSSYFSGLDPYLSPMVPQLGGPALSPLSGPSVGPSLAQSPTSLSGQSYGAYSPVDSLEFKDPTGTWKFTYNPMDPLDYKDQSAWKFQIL

ATTACT
binding signal (FLI1): 1.3 fold enrichment (6-mer frequency, TF over GST control) | binding signal (ELK1): 1.12 fold enrichment (6-mer frequency, TF over GST control) | binding signal (GABPA): 1.29 fold enrichment (6-mer frequency, TF over GST control) | binding signal (ERG): 1.22 fold enrichment (6-mer frequency, TF over GST control) | binding signal (ELF1): 1.28 fold enrichment (6-mer frequency, TF over GST control) | binding signal (EHF): 1.27 fold enrichment (6-mer frequency, TF over GST control) | binding signal (SPI1): 1.28 fold enrichment (6-mer frequency, TF over GST control) | binding signal (SPIB): 1.33 fold enrichment (6-mer frequency, TF over GST control) | binding signal (ELK3): 1.24 fold enrichment (6-mer frequency, TF over GST control) | binding signal (FEV): 1.27 fold enrichment (6-mer frequency, TF over GST control) | binding signal (ETV5): 1.23 fold enrichment (6-mer frequency, TF over GST control) | binding signal (HSF1): 1.66 fold enrichment (6-mer frequency, TF over GST control) | binding signal (SPIC): 1.38 fold enrichment (6-mer frequency, TF over GST control) | binding signal (ELF4): 1.19 fold enrichment (6-mer frequency, TF over GST control) | binding signal (ELK4): 1.39 fold enrichment (6-mer frequency, TF over GST control) | binding signal (ETV2): 1.48 fold enrichment (6-mer frequency, TF over GST control) | binding signal (ELF3): 1.39 fold enrichment (6-mer frequency, TF over GST control) | binding signal (CRX): 2.22 fold enrichment (6-mer frequency, TF over GST control) | binding signal (ETV1): 1.35 fold enrichment (6-mer frequency, TF over GST control)

From article PMC7862700, “An all-to-all approach to the identification of sequence-specific readers for epigenetic DNA modifications on cytosine”
